Hits are enriched below; roughly 3.2% of the tested compounds scored in any of these assays.
GLP1R ag: activates the human GLP-1 receptor; P43220; HEK293 GLP-1R CRE-luciferase, luminescence, 4-6 h; cells express a hypersensitive GLP-1R form; Potency, µM (top dose mostly 45.6 µM), without a hit: at the top dose activation, hits mostly activators; actives 0.007% (n = 380,000); AID 624172; also: % of control where 0% means no effect
Target sequence (P43220 whole entry, looked up): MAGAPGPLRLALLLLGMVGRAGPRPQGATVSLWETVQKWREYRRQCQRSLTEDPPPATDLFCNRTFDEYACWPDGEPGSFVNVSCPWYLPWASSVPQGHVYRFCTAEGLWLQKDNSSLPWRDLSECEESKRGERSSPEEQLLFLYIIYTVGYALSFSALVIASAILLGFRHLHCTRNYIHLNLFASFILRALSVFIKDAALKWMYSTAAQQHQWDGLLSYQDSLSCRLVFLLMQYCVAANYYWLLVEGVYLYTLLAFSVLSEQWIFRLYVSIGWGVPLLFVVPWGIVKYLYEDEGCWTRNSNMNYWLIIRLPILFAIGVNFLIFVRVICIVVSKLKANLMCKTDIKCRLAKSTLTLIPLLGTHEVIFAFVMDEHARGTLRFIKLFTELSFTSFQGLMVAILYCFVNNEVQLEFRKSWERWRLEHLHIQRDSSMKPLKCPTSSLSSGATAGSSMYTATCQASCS
ClpP mod: qHTS Assay for Activators of ClpP; ATP-dependent Clp protease proteolytic subunit (Bacillus subtilis (strain 168)), P80244; purified B. subtilis ClpP, FRET peptide cleavage, 20 min; Potency, µM (series often up to 57.5 µM), without a hit: at the top dose activity change, negative = active; actives 1.9% (n = 340,000); active = well fitted falling curve with a large enough effect; inconclusive = small, poorly fitted or top-dose-only effect; inactive = no such curve, though single readings can be large or run the other way; also: the source files actives as falling curves though it sought activators and does not explain the sign; nearly all actives have a fitted effect of over 65% in size
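FRET quenching reversal measured ClpP activation: 10 microg/mL B. subtilis ClpP at pH 8 with the FRET-FV decapeptide, read at 430 nm after 320 nm excitation. The 20-min minus 0-min signal was scaled between DMSO/no-enzyme wells and ADEP (5.8 microM final).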
GLP1R inv ag: inverse agonists of human GLP-1 receptor. Potency, µM (doses to about 38.3 µM), inactives show at the highest dose activity change, negative = inhibition, hits mostly inhibitors. AID 624417. P43220. actives 1.6% (n = 410,000). HEK293 GLP-1R CRE-luciferase, luminescence, 24 h; GLP-1R form is constitutively active; also: % is scaled to controls: 0 for no effect and ±100 for the full control effect; nearly all actives have a fitted effect of over 55% in size
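GLP-1R inverse agonism mode: basal reporter luminescence in engineered HEK293 cells measured after one day of compound exposure at 37 deg C, with a 12 min room-temperature detection step.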
HEK293 tox: cytotoxicity counter-screen for GLP-1 receptor inverse agonists | Potency, µM (series often up to 38.3 µM), for inactives: at the top dose activity change, negative = inhibition, usual class: inhibitors | actives 0.13% (n = 410,000) | AID 624418 | HEK293 cAMP-luciferase reporter cells, luminescence, 24 h;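 also: loss of luciferase light is scored as toxicity; % is scaled to controls: 0 for no effect and ±100 for the full control effect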
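Quantitative HTS format, 1536 wells, 200 cells/uL seeded. Compounds: 23 nL, 24 h, 37 °C. Detection: luciferase reagent, luminescence at 12 min RT; decreased signal taken as cytotoxic.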
An asterisk follows results filed as active; u = inconclusive; x = no result shown; [ ] = remark or other dose. Unless noted, calls follow the shape of the dose curve; as a rule, active = well fitted curve in the direction sought with a large enough effect; inconclusive = small, poorly fitted or top-dose-only effect, or another doubt; inactive = no such curve, though single readings can be large; an effect the other way counts as inactive or inconclusive. Potency is read from the fitted curve at half-maximal effect.

SMILES	GLP1R ag	ClpP mod	GLP1R inv ag	HEK293 tox
CCc1c(C)sc(NC(=O)c2cc(-c3cccc(Cl)c3)on2)c1C#N	x	8%	12%	-1%
O=C(CSc1nc(Nc2ccccc2)nc(N2CCOCC2)n1)Nc1ccc([N+](=O)[O-])cc1	9%	-2%	6%	-10%
CCN(CC)S(=O)(=O)c1cc(NC(=O)C2CCN(c3ncnc4sc(C)c(C)c34)CC2)ccc1Cl	-23%	u	2.5µM*	-4%
Cc1ccc(S(=O)(=O)NCC2CCC(C(=O)N(C)Cc3ccccc3)CC2)cc1 (centres undefined)	x	-1%	u	0%
COCCCn1c(-c2ccccc2Cl)n[nH]c1=S	0%	25µM*	4%	-10%
Cn1c(=O)c2c(nc(Br)n2CC(=O)c2cccs2)n(C)c1=O	-7%	28µM*	17%	20%
CCCNC(=O)c1c(CSc2ccc(Cl)cc2)noc1C(=O)NCc1ccccc1	2%	-3%	5µM*	5%
Cc1ccnc2c1ccc1cccnc12	4%	x	u	1.6µM*
Cn1c(=O)c2c(nc(Cl)n2CC(=O)NC2(C#N)CCCCC2)n(C)c1=O	0%	28µM*	2%	-7%
O=C(NNC(=O)c1ccc(NC(=O)C2CC2)cc1)c1ccc(F)cc1	-2%	-19%	13%	-1%
CCOC(=O)COc1ccc2nsnc2c1Cl	-5%	35µM*	-37%	75%
Cc1cccc(-c2ocnc2C(=O)Nc2ccccc2C(=O)N2CCCC2)c1	0%	x	-20%	24%
CC(=O)Nc1ccc(/C=C/c2ccnc3ccccc23)cc1	x	32%	x	x
CN1CCN(c2ncnc3c2[nH]c2ccc(F)cc23)CC1	4%	28µM*	-6%	-5%
CCN(CC)S(=O)(=O)c1cccc(C(=O)Nc2cccc(C)c2)c1	-1%	1%	u	-20%
O=C(Cc1c(F)c(F)c(F)c(F)c1F)Nc1nc(-c2ccccc2)cs1	-2%	2%	7.1µM*	u
Cc1ccc(-c2c(C(=O)N/N=C/c3c[nH]c4ccccc34)nnn2-c2nonc2N)cc1	-4%	-15%	3.2µM*	-5%
C/C(Cc1ccccc1)=N\NC(=O)C1CCCCC1	2%	28µM*	-3%	-4%
CCOC(=O)N1CCN(CC(O)COCc2ccc(Cl)cc2)CC1 (centres undefined)	-11%	14µM*	-13%	-11%
CC(=O)N1CC(=O)N=C1SCC(=O)Nc1nc(C)c(-c2ccccc2)s1	25%	20µM*	-16%[0.307 µM]	3%[0.307 µM]
COc1cccc(C(=O)c2sc(NC(C)C)nc2N)c1	-27%	1%	3.5µM*	u
CN1CCN(C(c2cccs2)c2nnnn2Cc2ccc(F)cc2)CC1 (centres undefined)	-1%	x	-16%	-2%
OC(COC(c1ccccc1)c1ccccc1)CN1CCc2ccccc2C1 (centres undefined)	u	x	10µM*	-1%
COCCCNC(=O)c1ccc(Cn2c(SCc3ccc(F)cc3)nc3cccnc32)cc1	x	5%	6%	-4%
COc1ccc(C(=O)N2CCCCC2CCN2CCCCC2)cc1 (centres undefined)	x	-1%	6%	0%
O=C(Nc1ccc2nc(SCCOc3ccccc3Cl)sc2c1)c1cccs1	x	11µM*	u	-3%
Cc1ccc(N(C)C(=O)C2CCCN(c3ncnc4c3nc3n4CCCCC3)C2)cc1C (centres undefined)	x	0%	5%	-4%
CCOC(=O)c1cnc2c(ccc3ccccc32)c1NCCN(C)C	-1%	4%	u	u

Screening data: PubChem, National Center for Advancing Translational Sciences (NCATS)
